Measured values: PubChem BioAssay AID720633 (The Scripps Research Institute Molecular Screening Center, 2013)
This is one part of the list. Calls of active or inactive are those of the source.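 Rule for the calls: active = inhibition above the cutoff, the mean of compounds lying between the control bounds plus 3 SD of those compounds (cut at about 17% in these data); inactive = the rest.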

Each compound was assayed against Fibrinogen beta chain (Homo sapiens) (UniProt P02675) (assay: fibrin DD(E) probe displacement, second cyclic peptide – biochemical, fluorescence polarization, human fibrin, counter-screen for fibrin DD(E)-Tn7 binding project, confirmation (AID 720633;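 note: 0% = median of compound sample wells and 100% = excess unlabeled Aha-Tn7 peptide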)). Settings: TRITC-Tn7 probe displacement, at 8.3 µM, hits give high values.
Chain of Fibrinogen beta chain (Homo sapiens) (P02675 whole entry, looked up): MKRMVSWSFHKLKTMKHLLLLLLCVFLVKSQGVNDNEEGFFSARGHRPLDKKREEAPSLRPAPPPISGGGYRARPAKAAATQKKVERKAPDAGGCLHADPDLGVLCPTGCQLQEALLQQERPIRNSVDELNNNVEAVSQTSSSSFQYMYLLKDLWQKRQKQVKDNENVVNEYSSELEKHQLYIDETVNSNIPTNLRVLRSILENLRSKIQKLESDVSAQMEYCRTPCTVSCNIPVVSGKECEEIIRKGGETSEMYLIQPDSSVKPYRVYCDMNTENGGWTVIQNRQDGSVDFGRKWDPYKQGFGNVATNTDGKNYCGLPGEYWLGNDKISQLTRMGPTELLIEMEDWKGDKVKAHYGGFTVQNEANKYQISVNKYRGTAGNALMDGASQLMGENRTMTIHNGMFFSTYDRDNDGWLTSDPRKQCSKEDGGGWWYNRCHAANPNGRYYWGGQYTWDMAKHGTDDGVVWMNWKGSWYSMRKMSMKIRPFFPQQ

Row | SMILES | inhibition
1 | Cc1nnc2n1N=C(c1ccc3c(c1)NC(=O)CO3)CS2 | -7.74% (inactive)
2 | O=C(/C=C/c1ccccc1[N+](=O)[O-])NCC1CCCO1 (configuration not stated) | 6.91% (inactive)
3 | OC(c1ccccc1)c1nc(-c2cnc3ccccc3c2)cs1 (configuration not stated) | 3.54% (inactive)
4 | CCOc1ccc(Nc2oc(Cc3ccccc3)nc2C#N)cc1 | -10.1% (inactive)
5 | Oc1ccc2ccc3cccc[n+]3c2c1 | -23.9% (inactive)
6 | CN1c2ccc(C=O)c3c(C=O)ccc(c23)N(C)C1(C)C | -6.98% (inactive)
7 | COc1cc(C(=S)N2CCOCC2)ccc1O | 6.48% (inactive)
8 | O=C(CSc1nnc(-c2ccccn2)n1-c1ccc(Cl)cc1)Nc1ccccc1-c1ccccc1 | -2.23% (inactive)
9 | CC(C)(C)c1cc(CN2CCN(CCC#N)CC2)cc(C(C)(C)C)c1O | 0.66% (inactive)
10 | Cn1c(CC(=O)NNC(=O)c2ccccc2F)nc2ccccc21 | -5.95% (inactive)
11 | CN1C(=O)c2cccc3c(N)ccc(c23)C1=O | 8.6% (inactive)
12 | O=C(Nc1ccon1)c1sc2ccccc2c1Cl | -2.1% (inactive)
13 | COc1cccc(N2CC(NS(=O)(=O)c3cccs3)CC2=O)c1 (configuration not stated) | -2.24% (inactive)
14 | COc1ccc(S(=O)(=O)c2c[nH]c(=S)[nH]c2=O)cc1Cl | -4.35% (inactive)
15 | O=C(COC(=O)/C=C/c1ccc(OC(F)F)cc1)NC1CCCCC1 | 6.67% (inactive)
16 | O=C(COC(=O)c1ccc([N+](=O)[O-])cc1Cl)NC(=O)c1ccccc1 | 1.45% (inactive)
17 | Cc1cc2nc3c(=O)n(Cc4ccccc4)c(=O)[nH]c3nc2cc1N | -4.98% (inactive)
